Laboratory results taken from PubChem BioAssay (NCATS).
Values joined by “and” are separate entries in the source; they are usually repeats but may differ in a detail not shown here. Identical values can stand only once. Records with an inconclusive call do not appear. Active and inactive are the calls of the source. Calls follow the shape of the dose curve; as a rule, active = well fitted curve in the direction sought with a large enough effect; inconclusive = small, poorly fitted or top-dose-only effect, or another doubt; inactive = no such curve, though single readings can be large; an effect the other way counts as inactive or inconclusive.

Tests used:
[1] = Viability qHTS for spleen associated tyrosine kinase inhibitor (SYKi) naive MV4-11 cells (AID 1963823); also: nearly all actives have a fitted effect of over 40% in size; also: potency is read from the fitted curve at half-maximal effect
Procedure, shortened: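 SYKi-naive MV4-11 AML cells, 500 per well, were exposed to library compounds for 72 hr at 37 C, 5% CO2. Viability was then read by CellTiter-Glo luminescence after 10 min at room temperature.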

[2] = Quantitative highthroughput screen to assess conditional lethalithy of NOMO1 cells grown in RPMI1640 with untreated serum (RPMI+s) (AID 1963876);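 also: 100% = DMSO wells and 0% = empty wells without cells; nearly all actives have a fitted effect of over 35% in size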
Procedure, shortened: (§1)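 Each medium arm—HPLM with 10% dialyzed FBS, or RPMI1640 with 5 mM glucose and 10% untreated or dialyzed FBS—was screened against an 11-point, 3-fold compound titration for 48 h at 37 °C, with CellTiter-Glo luminescence as endpoint.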

[3] = Quantitative highthroughput screen to assess conditional lethalithy of NOMO1 cells grown in RPMI1640 with dialyzed fetal bovine serum (RPMI+ds) (AID 1963877);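 also: series mostly up to about 46 µM; 100% = DMSO control wells and 0% = empty wells; nearly all actives have a fitted effect of over 30% in size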
Procedure, shortened: as §1

[4] = Quantitative highthroughput screen to assess conditional lethalithy of NOMO1 cells grown in Human Plasma-Like Medium with dialyzed fetal bovine serum (HPLM+ds) (AID 1963878);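 also: 100% = DMSO wells and 0% = empty wells on each plate; nearly all actives have a fitted effect of over 35% in size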
Procedure, shortened: as §1

[5] = Quantitative highthroughput screen to assess conditional lethalithy of P12 Ichikawa cells grown in Human Plasma-Like Medium with dialyzed fetal bovine serum (HPLM+ds) (AID 1963879); conditions: Potency: viability; also: series mostly up to about 46 µM; nearly all actives have a fitted effect of over 35% in size
Procedure, shortened: as §1

[6] = Quantitative highthroughput screen to assess conditional lethalithy of P12 Ichikawa cells grown in RPMI1640 with dialyzed fetal bovine serum (RPMI+ds) (AID 1963880); conditions: Potency: P12-Ichikawa viability;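 also: 100% = DMSO wells and 0% = empty wells on each plate; nearly all actives have a fitted effect of over 35% in size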
Procedure, shortened: as §1

[7] = Quantitative highthroughput screen to assess conditional lethalithy of P12 Ichikawa cells grown in RPMI1640 with untreated serum (RPMI+s) (AID 1963881); conditions: Potency: viability
Procedure, shortened: as §1

[8] = Quantitative highthroughput screen to assess conditional lethalithy of SEM cells grown in Human Plasma-Like Medium with dialyzed fetal bovine serum (HPLM+ds) (AID 1963882)
Procedure, shortened: as §1

[9] = Quantitative highthroughput screen to assess conditional lethalithy of SEM cells grown in RPMI1640 with unreated serum (RPMI+s) (AID 1963883)
Procedure, shortened: as §1

[10] = Quantitative highthroughput screen to assess conditional lethalithy of SEM cells grown in RPMI1640 with dialyzed fetal bovine serum (RPMI+ds) (AID 1963884)
Procedure, shortened: as §1

[11] = Cellular viability qHTS for adrenocortical cancer (ACC) cell line SW-13 (AID 1963989); conditions: SW-13 ACC cells viability, CellTiter-Glo, 48 h; activity (max response): active compounds read low;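 also: cells grown in serum-free medium with ITS supplement; % is scaled to controls: 0 for no effect and ±100 for the full control effect; nearly all actives have a fitted effect of over 65% in size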
Procedure, shortened: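 48 h treatment, SW-13 in ITS/DMEM serum-free; doses up to 46 uM; readout CellTiter-Glo luminescence; curve fit four-parameter logistic.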

[12] = Viability qHTS for spleen associated tyrosine kinase inhibitor (SYKi) drug resistant MV4-11 cells (AID 1963824)
Procedure, shortened: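 CellTiter-Glo luminescence, read 10 min after reagent addition, reports viability after a 72 hr compound exposure. Cells are an MV4-11 line made resistant to SYK inhibition, seeded at 500 per well onto compound-containing plates.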

[13] = Cellular viability qHTS for adrenocortical cancer (ACC) cell line NCI-H295R (AID 1963990); also: nearly all actives have a fitted effect of over 60% in size; also: potency is read from the fitted curve at half-maximal effect
Procedure, shortened: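 Compound titrations (up to 46 uM final) are applied to NCI-H295R cultures for 48 h at 37C. Viable cell number is estimated by CellTiter-Glo signal, normalised to DMSO and doxorubicin controls.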

CC1=NN(c2ccccc2)C(=O)C1
active: Potency [1] 11.9 µM
inactive: Potency [2] | Potency [3] | Potency [4] | Potency [5] | Potency [6] | Potency [7] | Potency [8] | Potency [9] | Potency [10] | activity (max response) [11] 8.8% and -4.32%

O=C(O)c1cccnc1Nc1cccc(C(F)(F)F)c1
inactive: Potency [1] | Potency [2] | Potency [3] | Potency [4] | Potency [5] | Potency [6] | Potency [7] | Potency [8]

N#C/C(=C\c1ccc(O)c(O)c1)C(=O)NCc1ccccc1
inactive: Potency [13]
active: Potency [1] 13.2 µM | Potency [12] 9.2 µM and 16.6 µM

O=C1CCCC(=O)C1C(=O)c1ccc(C(F)(F)F)cc1[N+](=O)[O-]
inactive: Potency [1] | Potency [2] | Potency [3] | Potency [4] | Potency [5] | Potency [6] | Potency [7] | Potency [8] | Potency [9] | Potency [10] | activity (max response) [11] 6.97% | Potency [13]

CNC(=O)c1cccc(-c2ccc3c(N4CCOC[C@@H]4C)nc(N4CCOC[C@@H]4C)nc3n2)c1
active: Potency [1] 164 nM and 411 nM and 132 nM | Potency [12] 291 nM and 580 nM and 417 nM | Potency [13] 0.794 µM
